A selection: hits, their analogues and other compounds. The true share with any hit is near 19%.
HT1080 IDH1KD tx = kills HT-1080 cells with IDH1 knockdown; HT-1080 IDH1 knockdown viability, ATP luminescence, 48 h; Potency, µM (top dose mostly 46.1 µM), without a hit: top-dose activity, negative = toxicity, usual class: cytotoxic; hit rate 2% among 360,000; AID 686971;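 also: potency is read from the fitted curve at half-maximal effect; 0% = DMSO wells and -100% = cell-free medium wells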
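HT-1080-IDH1KD cells (IDH1 knocked down), 750/well in RPMI with 5% FBS, treated with compound 48 h at 37 degrees C. Viability by CellTiter-Glo luminescence, normalised to DMSO and no-cell wells; concentration-response curves classed.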
uPA surface inh = cell surface uPA generation inhibition; hit rate 0.31% among 330,000; AID 540303; cell surface uPA generation assay, qHTS; Potency, µM (doses to about 38.3 µM), for inactives: at the top dose activity change, negative = inhibition, hits mostly inhibitors; active = well fitted inhibition curve with a large enough effect; inconclusive = small, poorly fitted or top-dose-only effect; inactive = no such curve, though single readings can be large or run the other way; tested in mouse RAW 264.7 cells; also: potency is read from the fitted curve at half-maximal effect; nearly all actives have a fitted effect of over 55% in size
DT40 TDP1 no CPT = qHTS for Inhibitors of human tyrosyl-DNA phosphodiesterase 1 (TDP1): qHTS in cells in absence of CPT | DT40 Tdp1-/- hTDP1 cells, no CPT, ATP luminescence, 48 h | Potency, µM (top dose mostly 46.2 µM), for the others: at the top dose activity change, negative = growth inhibition, most hits filed as inhibitors | hit rate 15% among 420,000; also: potency is read from the fitted curve at half-maximal effect; nearly all actives have a fitted effect of over 55% in size
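Seeded 400 DT40-hTDP1 cells/well (vehicle DMSO, no 20 nM CPT); pinned compounds; ≥48 hr at 37 °C; CellTiter-Glo luminescence as viability measure.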
HT1080NT lethal = kills 2HG-producing HT-1080-NT fibrosarcoma cells; AID 686970; hit rate 1.6% among 360,000; Potency, µM (highest dose often 46.1 µM), without a hit: top-dose activity, negative = less viability, usual class: cytotoxic; HT-1080-NT fibrosarcoma viability, CellTiter-Glo ATP luminescence, 48 h;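 also: NT is the 2HG producing partner of a matched IDH1 knockdown line; potency is read from the fitted curve at half-maximal effect; 0% = DMSO-treated cells and -100% = media-only wells without cells; nearly all actives have a fitted effect of over 55% in size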
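A 48-hour cytotoxicity screen used HT-1080-NT cells plated 2 hours before compound delivery. ATP-based CellTiter-Glo luminescence measured viability, normalized to DMSO and no-cell controls.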
IL-1B inflam inh = inhibitors of inflammasome signaling (IL-1 beta secretion); hit rate 4.7% among 360,000; THP-1 LPS/ATP IL-1B secretion, AlphaLISA, 16 h; hits give low values; activity change, % at 57.5 µM; in the data active = activity change below about -50%; inconclusive = mostly about -30% to -49%
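Secreted IL-1B measured by AlphaLISA bead assay after 16 h compound exposure of THP-1 cells; compounds (final up to 57.5 uM) added 1 h before LPS (250 ng/mL) and ATP (1.25 mM) stimulation; lower signal means less secretion.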
DT40 TDP1 CPT = DT40-hTDP1 cell growth loss with CPT; hit rate 12% among 420,000; chicken DT40 Tdp1-/-;hTDP1 cells + 20 nM CPT, ATP luminescence, 48 h; AID 686979; Potency, µM (highest dose often 46.2 µM), inactives show top-dose activity change, negative = growth inhibition, most hits filed as inhibitors; also: potency is read from the fitted curve at half-maximal effect; nearly all actives have a fitted effect of over 55% in size
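Chicken DT40 Tdp1-/- cells complemented with human TDP1, 400 cells/well, exposed to compounds plus 20 nM camptothecin for at least 48 h at 37 C; viability read as ATP content by CellTiter-Glo luminescence.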
Active calls of the source: *; u = inconclusive; x = no result given; [ ] = dose if it differs, or a comment. Unless noted, calls follow the shape of the dose curve; as a rule, active = well fitted curve in the direction sought with a large enough effect; inconclusive = small, poorly fitted or top-dose-only effect, or another doubt; inactive = no such curve, though single readings can be large; an effect the other way counts as inactive or inconclusive. Unless noted, % is scaled to controls: 0 for no effect and ±100 for the full control effect.

SMILES	HT1080 IDH1KD tx	uPA surface inh	DT40 TDP1 no CPT	HT1080NT lethal	IL-1B inflam inh	DT40 TDP1 CPT
N#Cc1cccc(NC(=O)c2cc(C3CCCCN3S(=O)(=O)c3ccccc3)on2)c1 (stereo not drawn)	-11.4%	x	16.4µM*	-2.0%	9.3	u
CC(=O)[C@]1(O)Cc2c(O)c3c(c(O)c2[C@@H](O[C@H]2C[C@H](N)[C@H](O)[C@H](C)O2)C1)C(=O)c1ccccc1C3=O	0.326µM*	-72.3%	0.0073µM*	3.26µM*	-105.8*	0.146µM*
Cc1ccc2ncnc(NCc3ccco3)c2c1	x	x	4.47µM*	x	x	7.08µM*
CCn1c(N2CCN(CC(=O)Nc3cccc(C)c3C)CC2)nc2ccccc21	-0.6%	0.0%	20.6µM*	1.2%	-17.0	-22.9%
C#CCNC(=O)C[C@@H]1C[C@@]2(C(=O)OCC)CCCC=C2N(CCCCCCCC)C1=O	u	x	13µM*	u	u	16.4µM*
CCOC(=O)C(=O)N(C)c1c(CC)nc2c(OCc3ccc(OC)cc3)cccn12	0.1%	x	-20.9%	-1.7%	20.4	u
CCCC(C(=O)NC1CCCC1)N(C(=O)c1snc(C(N)=O)c1N)c1ccc(F)cc1 (stereo not drawn)	-0.3%	6.7%	-25.7%	3.9%	-15.1	-9.7%
Cc1noc(/C=C/c2cccnc2)c1[N+](=O)[O-]	u	7.94µM*	13µM*	20.6µM*	-93.9*	20.6µM*
Clc1cccc(Cc2c(C3CCCCC3)nc3c4ccccc4ccn23)c1	-12.9%	x	16.4µM*	-6.3%	16.9	u
c1ccc2[nH]c(SCc3cn4ccccc4n3)nc2c1	16.5%	2.7%	u	22.3%	-1.0	-4.8%
COc1ccc(CNc2nc3nc(C)c(Cl)c(C)n3n2)cc1OC	-1.2%	-1.3%	-12.1%	5.7%	19.7	-16.3%
Cc1cccc(OCc2ccccc2)n1	7.0%	8.5%	-9.6%	0.8%	-5.7	-1.5%
O=C(NCC1CCCO1)c1cccc(S(=O)(=O)N(Cc2ccccc2)c2ccccc2)c1 (stereo not drawn)	-7.7%	1.1%	u	-3.4%	3.2	-0.5%
O=C(Oc1cccc(-c2cnc3ccccc3n2)c1)c1ccco1	-12.1%	-7.6%	-27.8%	-20.5%	0.0	-15.0%
CCC(c1nnnn1Cc1ccc(OC)cc1)N(CCCO)Cc1cc2cc3c(cc2[nH]c1=O)OCO3 (stereo not drawn)	-20.0%	x	u	-16.1%	-4.5	u
Cc1ccc(-c2cc(=O)c3ccccc3[nH]2)cc1	u	11.2µM*	9.2µM*	u	0.0	16.4µM*
Fc1ccc(CSc2nc3ccccc3[nH]2)c2ccccc12	u	2.8%	20.6µM*	u	1.9	u
Cc1cccc(N=N/C(=C\O)C(=O)c2ccc(Br)cc2)c1	u	-9.1%	u	u	-84.8*	8.2µM*
CC(=O)N1CCC(N(Cc2ccc(C)o2)C(=O)Nc2ccc(C)cc2)CC1	x	x	-18.3%	x	x	1.8%
COc1ccc(C(=O)NNC(=O)c2cccs2)cc1S(=O)(=O)N1CCOCC1	17.8%	3.0%	4.1%	0.5%	58.5	2.4%
Cc1sc2nc(CSc3ccccc3)nc(N3CCN(C)CC3)c2c1C	u	5.7%	16.4µM*	u	x	u
CC(=O)Nc1nnc(-c2c(-c3c(Cl)cccc3Cl)noc2C)o1	0.4%	2.2%	-9.4%	2.0%	22.7	18.7%
Cc1nc2ccccc2c2ncccc12	-3.3%	-10.8%	0.5%	2.4%	-1.6	-0.5%
c1nc(N2CCC3(CC2)OCCO3)c2[nH]cnc2n1	20.6%	-3.1%	-22.7%	13.0%	1.2	-26.5%
Cc1c(Cl)cccc1-n1c(SCC(=O)NCc2cccs2)nnc1-c1ccncc1	1.5%	0.0%	u	7.7%	7.2	-14.9%
SMILES	HT1080 IDH1KD tx	uPA surface inh	DT40 TDP1 no CPT	HT1080NT lethal	IL-1B inflam inh	DT40 TDP1 CPT
COc1ccc([C@H]2N[C@]3(CCCN(Cc4ccccc4)C3=O)[C@H]3C(=O)N(C)C(=O)[C@@H]23)cc1	5.9%	x	-21.4%	8.9%	-9.0	-13.9%
C/C(=N\NC(=O)c1ccc(-c2ccccc2)cc1)C1C(=O)c2ccccc2C1=O	-7.2%	13.0%	20.6µM*	-14.7%	126.7	20.6µM*
CN(CCO)c1nc(-c2cccs2)nc2ccccc12	-20.6%	x	u	-23.6%	x	17.8µM*
O=C(c1ccc2c(c1)OCO2)C1CCCN(Cc2ccccc2OC(F)F)C1 (stereo not drawn)	-12.3%	1.4%	u	u	-25.6	16.4µM*
COc1ccc(CCNS(=O)(=O)c2cc(-c3onc(C)c3C)ccc2OC)cc1OC	x	x	u	x	x	-23.6%
CC1=C(C(=O)N2CCCCCC2)CC(CC(=O)NCCCN(C)C)C(=O)N1Cc1ccc(F)cc1 (stereo not drawn)	4.8%	x	-0.9%	9.9%	22.6	-21.0%
Oc1c(Br)cccc1/C=N/c1ncn[nH]1	1.8%	0.0%	-4.1%	-0.9%	38.4	-2.6%
Cc1cc(C)nc(N/N=C/c2cn[nH]c2-c2ccc(F)cc2)n1	-2.3%	20.3%	-22.0%	-0.4%	-6.2	-15.1%
CC1(C)CC(=O)C=C(c2ccccc2-c2ccc(S(C)(=O)=O)cc2)C1=O	9.0%	x	u	12.5%	13.5	-7.6%
Cc1cc(C)cc(SCc2noc(C(=O)NCc3ccccc3)c2C(=O)NCc2ccccc2)c1	-0.7%	7.0%	u	1.5%	24.9	u
O=[N+]([O-])c1cc2cccnc2c2ncccc12	u	-11.5%	u	u	89.6	u
c1ccc(Cc2nnc(Sc3ccccc3)c3ccccc23)cc1	11.2µM*	x	u	u	-68.1*	u
COC(=O)c1ccc2c(=O)n(CCCCCC(=O)NCCc3ccc(Cl)cc3)c(=O)[nH]c2c1	x	x	u	x	x	-28.3%
Oc1ccccc1CNc1cccc2cccnc12	u	-2.7%	u	u	6.8	u
FC(F)(F)c1ccccc1-c1ccc2ncnc(NCc3cccs3)c2c1	x	x	u	x	x	23.1µM*
CCC(=O)OCC(=O)N=c1sccn1Cc1ccccc1Cl	2.2%	-4.8%	-5.0%	-2.2%	-4.7	-1.7%
